The text below walks through data of publication PMC12864922, “TDP-43 directly inhibits mRNA accumulation in neurites through modulation of mRNA stability”.

Over roughly 9,900 sequences, “r (bound/input frequency ratio)” has its median near 0.7; the highest 2% begin near 6.5. The entries come from a sample that favours the highest values as a whole.

The labels stand for the following.
B1: ENSMUSG00000058297.31|Spock2|65:69;73:86;95:106;120:126;135:144;150:175 (ssRNA)
RNA: GGGAGUUCUACAGUCCGACGAUCGCUUCGAUAUCCGCAUGCUAACUUAGCAAAUGGAUCCGGAAGUCAGUGCGGAGGACCCUGGCUCCAGUGGGGGAGGACUGGGGACACACGCUACACACAUACACACAUAUGAGAACACACACAUACAUGUGAGAUGUGACACACACAUGUGAGAACACACAUACUGAGAACACACACACACACACACACACACACAUGUGAGUCACCCAAAGGUCCCUAUGUUAUUGAUUUUCAAAUGCACACUUUCACACACAAGGAUACACUAACAGACCAAAAUCAACUCUUGCGGUCGCACUAGUGUGGAAUUCUCGGGUGUCAAGG
B2: ENSMUSG00000031028.17|Tub|206:210 (ssRNA)
RNA: GGGAGUUCUACAGUCCGACGAUCGCUUCGAUAUCCGCAUGCUACUCUGUCCAGCUUUGACAGCAAGCUGGCCUGCGAGUAGAGGCCCCCCACUGCCUUUAGGUGGCCCAGUCCGGAGUGGAGCUUGCCUGCCUGCCAAGACAGCCCUGCCUACCCUCUGUUCAUAGGCCCUCUAUGGGCUUUCUGGCCUUACCAACCAGAGACUGGCUGCUCUGCCUCUGCUGCUGAAGCAGGGGGGACAGCAAAUGGCAUACACAGGAGAAGAAUAUUUCUGUGCCCCAAGGUCAACACACAUGCCCAGUCCCUCUUGCGGUCGCACUAGUGUGGAAUUCUCGGGUGUCAAGG
B3: ENSMUSG00000031028.285|Tub (ssRNA)
RNA: GGGAGUUCUACAGUCCGACGAUCGCUUCGAUAUCCGCAUGCUAUGCAGGUAAGGAGGCUGGAUUGAUGUAAAUGGAAGUAGUACUUUAAGAAAGCUCUAGAUUUCCCAGGUUGGACACUCGACGAAAGGCACACCUGCUGCAGCAGGUUCUGACACACCUGAGCCAUACAUUGCCAUCAGAGAACCCUCAGCGAGGUAGCCUUUGUUUACAGUCUAGUUUCUAGAGGGCAGUAGGACUUCCAUGCUGGGGCUGGCCUAUCUCCUGAUGAAAGAUUACAGUGCCAUCUCCUUCCCAUAGUUCUGCUCUUGCGGUCGCACUAGUGUGGAAUUCUCGGGUGUCAAGG
B4: ENSMUSG00000061578.738|Ksr2 (ssRNA)
RNA: GGGAGUUCUACAGUCCGACGAUCGCUUCGAUAUCCGCAUGCUAUUGUCUAAGGCUGUGGGUUUUAAAUACCUGCUGCAGGCCUCCCAUCUCUGGCUCUUUGUUUCCACUCUGGCCCAAGUUUGAGUCUCCAUAUGGGCCCUUCCUGUCCUCAUGCCCUGCCUGUCUUCAUUCCACCCAUCCACCCUCCUAAGGAUUGGUCUUGUUCCGAGAGUGAUCCUGGUAACGCCAAGCCUCCCUCUGCCCCUGUGUUGGCUUCUGUGACGGACUACCACACACCAAGAGGUUUUUCACAGUGAAGAUGUCUCUUGCGGUCGCACUAGUGUGGAAUUCUCGGGUGUCAAGG
B5: ENSMUSG00000061578.1348|Ksr2 (ssRNA)
RNA: GGGAGUUCUACAGUCCGACGAUCGCUUCGAUAUCCGCAUGCUACUCUUCCUCCUGUCCCACAGCCCCCAGGUCAGAGCCAAGCGCAUCAUCUGCAGCACACAUGUCUGUCUCCACAGGCAAGCAACCUUGCCAAGGCAGGCCAGACAGGACAGCCCAGCUUCCCACUCCAGACAUGUUGUUCUUACAUCUCUGACCCAGUGAUCUUUCUAGGGGUCUGUCACAUGUCCCAACAGGUGGACAGCUCUCCAAGUCACCAACCUGAGGAAAAUAUCCCUCCUUGUAAAAAGGCUUUCUCUUUGUAACUCUUGCGGUCGCACUAGUGUGGAAUUCUCGGGUGUCAAGG
B6: ENSMUSG00000029028.239|Lrrc47 (ssRNA)
RNA: GGGAGUUCUACAGUCCGACGAUCGCUUCGAUAUCCGCAUGCUAGUGCGAGAGCCGUUAGCUGUCAGAACUAGUGAAGCUCCAGGCUCCUCGUGGCAGACCCUGGACAACGCUGGUAGCUGUUCUCCAUGAGACACGGCUGCUCACAGGUCCCUUUGAGUGGCUGUGGCAAGUACUCACCUACUAAGUGUUUAGGGUGGAGCUAUCCUGUGCUCACCCUGUCUCCCCCCAGUUCCUGCUGUUCCCUCCAGCCCAGCCCAGCCCAGGUGUGAGAUUCAUUGAGAUUUUUGAAACUGUUUUUACAGCUCUUGCGGUCGCACUAGUGUGGAAUUCUCGGGUGUCAAGG
B7: ENSMUSG00000029028.154|Lrrc47 (ssRNA)
RNA: GGGAGUUCUACAGUCCGACGAUCGCUUCGAUAUCCGCAUGCUAGCUUGUUUCCAGGCACCGUGCUGCCGCCAUGCUCCCAGGGCAGCAUCUGCCUUCCACGGCUGUGCUUGGAACUGUAGUGCUGGUCGUUGUUGGCACAUCUGCGCCUUGGCCAAGGAAGUUAUCUAUGUCCGUGUAGUCCUUUGUAGUCAGACAGAUGCUUCGUGGACUGUGCCUCACACAUGGCCCUGCAGGCUCCAUGUCAGCGUGUCCCACUAUUCAUGUCCCAUCUCUGUGCAUCCUGACUGCGCACAUCCCAUCUCCUCUUGCGGUCGCACUAGUGUGGAAUUCUCGGGUGUCAAGG
B8: ENSMUSG00000061578.113|Ksr2|98:102;184:189;252:256 (ssRNA)
RNA: GGGAGUUCUACAGUCCGACGAUCGCUUCGAUAUCCGCAUGCUACUCCCAUUUUGUAAGAACACUGUUCUAACUCACCUCAUGCCCACGCUACCCUGGGCAACUGGAGAACACCAUAGCGUUUCAGCUGAUGUGACAUUUGCACACACCUUUACCAGUUCACCAUCAUUCAUGGCUUCCCCCAAAGUCCCGAGUCCUGAGAACCGGGGCUGUGGCAAGAGAGUUCUGCACACAUCUCUCUGUGGGGCUAGCAAUGCCGGGGUUAAGUUCUCCCUCGGUGAUGGAGACGGUCCUGGCAUACCAUGCUCUUGCGGUCGCACUAGUGUGGAAUUCUCGGGUGUCAAGG
B9: ENSMUSG00000034801.54|Sos2 (ssRNA)
RNA: GGGAGUUCUACAGUCCGACGAUCGCUUCGAUAUCCGCAUGCUAUCAAUGACCUUGGCCAUAUGUAGUCAUUGACACUGGAAUAGUAUUUGUAAAGGUUUUUAAUUUAUUCAAAAAGACAUAGUAUUUUAGUACUUUUUACAGAAAUGCUACUGAUUAAAUAAGCUCUUAAGAAUUAGUAAACUUGUUGGAUGGCAGUGGCCCACAGCUGUAAUCCCAGCACCCUGGUUGCAGGGGCAGGUGGGCUUCAGGGUUUGAGAGCAGCCUGGUCUACAGAGCAAGUCCCAGGACAGCCAGGGCUACACCUCUUGCGGUCGCACUAGUGUGGAAUUCUCGGGUGUCAAGG
B10: ENSMUSG00000090935.235|Synj2bp (ssRNA)
RNA: GGGAGUUCUACAGUCCGACGAUCGCUUCGAUAUCCGCAUGCUAGGGGACUAGGGGAUCAUAUUCCCUCAUAUAUAAUCAAGACUCAUAUUGAAAAAUGAGUUCUGGAUUGUAAAGAGAACUUACUUUUUCCACUUGCCUGUAAGUCUUUGUCCACAAGUUAAAAACAUACACAGUGCUAAGGAAUGAUCAUAACUGAAACAUUUCAAGAACUAUUAGCAGAGCAUGUAUAUUGAGGAUGGGGAAGUUAGCUUUAAAAGAGAAUGCUCAGUCAGUGACAUUAGGAAAAUAAUGACUGAAGCAAUCUCUUGCGGUCGCACUAGUGUGGAAUUCUCGGGUGUCAAGG

Chain of TDP-43 (Q13148 whole entry): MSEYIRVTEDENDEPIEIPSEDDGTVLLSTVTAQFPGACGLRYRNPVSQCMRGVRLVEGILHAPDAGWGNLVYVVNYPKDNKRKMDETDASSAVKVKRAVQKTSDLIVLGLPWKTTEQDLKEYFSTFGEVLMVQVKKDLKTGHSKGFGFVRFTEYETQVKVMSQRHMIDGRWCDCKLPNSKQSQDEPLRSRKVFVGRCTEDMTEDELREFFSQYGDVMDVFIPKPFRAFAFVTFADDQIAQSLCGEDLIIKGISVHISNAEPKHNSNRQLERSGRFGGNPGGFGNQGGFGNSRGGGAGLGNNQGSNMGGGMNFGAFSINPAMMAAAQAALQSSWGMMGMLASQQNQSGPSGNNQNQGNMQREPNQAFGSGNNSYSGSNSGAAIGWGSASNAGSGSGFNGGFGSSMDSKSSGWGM

This test has as its target TDP-43 (Homo sapiens, UniProt Q13148 1-414). As to the kind of experiment: RNA Bind-n-Seq with designed 260-mer pool; 25 mM Tris-HCl, 150 mM KCl, 3 mM MgCl2, BSA (printed 500 mg/mL), 20 units/mL SUPERase IN; pH not stated; 500 nM RNA pool, 1 h, 4 C; TDP-43 5, 50, 500 nM; high values mean tight binding. The settings on record: protein: recombinant; tags: SBP (GST cleaved off with PreScission; pGEX-GST-SBP). The procedure, abridged:
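An in vitro-transcribed pool of 260-nt 3′ UTR oligos (500 nM) was incubated for 1 h at 4 °C with recombinant SBP-tagged TDP-43 at 5, 50 or 500 nM held on streptavidin beads. The buffer contained 25 mM Tris-HCl, 150 mM KCl, 3 mM MgCl2, BSA and SUPERase IN. Biotin-eluted bound RNA was sequenced, and binding, R, is each oligo's normalized read abundance in the bound sample over that in input.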
For B1, the binding signal is 3.59 R (bound/input frequency ratio).
For B2 the value was 0.458 R (bound/input frequency ratio); for B3, 0.881 R (bound/input frequency ratio).
For B4 the value was 1.57 R (bound/input frequency ratio); for B5, 0.533 R (bound/input frequency ratio); for B6, 0.716 R (bound/input frequency ratio).
For the molecule B7, the binding signal is 1.62 R (bound/input frequency ratio).
The result for B8 reads 0.484 R (bound/input frequency ratio); that for B9, 0.356 R (bound/input frequency ratio).
For B10 the value was 0.157 R (bound/input frequency ratio).
